# Reference: PubChem BioAssay (NCI)
# About 83,000 compounds went through this panel and 20% of them were active in at least one assay; those are over-represented in the sample as a whole.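 Method: cells in 96-well plates; compound added at one concentration; 48 h incubation; percent growth measured; values under 10 scored active.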 Unmarked numbers belong to inactive results. The source made the active and inactive calls.
# Test system: COLO 205 colon
# Experiment: NCI-60 one-dose screen, 48 h (100 = growth as untreated, 0 = no growth, -100 = all killed)
# Conditions: 10 µM unless noted
# Method: Cells are grown in 96 well plates and exposed to the test compound for 48 hours. Compounds are tested at a single concentration, which is 10^-5 M for most compounds. The reported endpoint is percent growth (GI% or GIPRCNT), where numbers from 0 - 100% represent growth inhibition, and numbers from -100% - 0 represent cell death. For example, a value of 40 represents 60% growth inhibition. A value of 0 means no net growth occurred over the course of the experiment. A value of -40 indicates 40% of cells at the beginning of the experiment died by the end of the experiment. A value of -100 means all cells are dead at the end of the experiment.
# NCI-60 Human Tumor Cell Lines Screen was performed using the standard one-dose NCI protocol, which is described in more detail at https://dtp.cancer.gov/discovery_development/nci-60/default.htm.
# Compounds with GIPRCNT values below 10 were considered active. Activity score was based on GIPRCNT using the following formula: […]
# Score is 0 for GIPRCNT values of 100 or above, 50 for GIPRCNT values of 0, and 100 for GIPRCNT values of -100.
row,SMILES,growth
1,COc1cc2c(cc1OCCCCCOc1ccc(-n3c(C)nc4ccccc4c3=O)cc1)N=C[C@@H]1CCCN1C2=O,-22.3% (active)
2,Cc1cccc([N+](=O)[O-])c1I,110%
3,Oc1c(CNCCNCc2cc(Cl)cc(Cc3ccccc3)c2O)cc(Cl)cc1Cc1ccccc1,8.84% (active)
4,C[C@H]1[C@H](C)CC[C@]2(COC(=O)CCC(=O)O)CC[C@]3(C)C(=CC[C@@H]4[C@@]5(C)CCCNC(C)(C)[C@@H]5CC[C@]43C)[C@H]12,69.1% [100 µM]
5,COc1ccc(-c2cc(-c3ccccc3)nc(SCCCCCC(=O)NO)n2)cc1,38.1%
6,C1=C[C@H]2O[C@@H]1c1ccc3[nH]ccc3c12,110%
7,COC(=O)c1cc(O)c2c(c1C(=O)OC)C[C@H]1[C@@H]3CC=C4C[C@@H](O)CC[C@]4(C)[C@H]3CC[C@]21C,83.1%
8,c1coc2occoc=2o1,122%
9,CC[C@]12C=CCN3CC[C@@]4(c5ccc(OC)cc5N(C)[C@H]4[C@@](O)(C(=O)OC)[C@@H]1OC(=O)CCC(=O)O[C@H]1CC[C@H]4[C@@H]5CCC6=CC(=O)CC[C@@H]6[C@H]5CC[C@]14C)[C@@H]32,-87.6% [100 µM] (active)
10,O=C(CCN1CCCCC1)c1ccc2ccccc2c1,112%
11,COc1ccc(-c2cc(-c3ccc(OC)c(OC)c3)nc(SCCCCCC(=O)NO)n2)cc1,36.8%
12,Cc1cnc(N)nc1OCCNC(=O)c1cccc(-c2ccc(S(=O)(=O)Nc3ccc4c(c3)N(C(=O)C3CC3)CCC4)cc2)c1,99.1%
13,C=CCCC1(C)NC(=O)NC1=O (stereo not given),102%
14,Cc1ccc(Cn2c(O)c(N=NC(=O)c3ccc(S(N)(=O)=O)cc3)c3ccccc32)cc1,115%
15,O=C1NC(=O)c2cc([N+](=O)[O-])cc3cccc1c23,105%
16,CC(=O)O.CC(=O)O.O.[Fe],101%
17,O=c1cc(-c2ccccc2)oc2c(O)c(O)ccc12,90.7%
18,Nc1ccc2c(c1)Cc1cc(NC(=O)C(F)(F)F)ccc1-2,109%
19,Cc1c(Cn2cc(COc3ccc(Br)cc3)nn2)c(C)c(Cn2cc(COc3ccc(Br)cc3)nn2)c(C)c1Cn1cc(COc2ccc(Br)cc2)nn1,84.6%
20,O=C(CCNCc1ccccc1)c1ccccc1,111%

row,SMILES,growth
1,N#Cc1c(N2CCOCC2)nc(=S)[nH]c1-c1ccco1,75.7%
2,CCn1cc(-c2[nH]c(=S)ncc2-c2ccc(Cl)cc2)c(-c2ccc(Br)cc2)n1,94%
3,O=C(Nc1ccc(Oc2ccc(F)cc2)c(Cl)c1)c1cnccn1,69.3%
4,Cn1cc(-c2nnc(-c3cn(C)c4ncccc34)s2)c2ccccc21,64.1%
5,CC1Cc2c(Cl)ncnc2N(C)c2ccc(O)cc21 (stereo not given),91.7%
6,Cc1cccc(/C=C2\N=C(c3ccccc3)N(c3ccc(S(N)(=O)=O)cc3)C2=O)c1,104%
7,CCCc1cc2cc(-n3nc(C)c4c3CC(C)(C)CC4=O)cc(NC3CCSCC3)c2c(=O)[nH]1,41.9%
8,C/C=C/C1OC23CCCCC2C(C#N)(C(=N)O3)C1(C#N)C#N (stereo not given),91.6%
9,O=C(O)CSCc1nnc2n(Cc3ccccc3)c(=O)c3c4c(sc3n12)CCCC4,88.2%
10,O=C(N/N=C/c1c(Cl)cccc1Cl)c1cccc(Nc2ccnc(C(F)(F)F)c2)c1,89.4%
11,CC1(C)CC[C@]2(C(N)=O)CC[C@]3(C)C(=CC[C@@H]4[C@@]5(C)C/C(=C/c6cccnc6)C(=O)C(C)(C)[C@@H]5CC[C@]43C)[C@@H]2C1,-57.6% [100 µM] (active)
12,COc1ccc(/C=C(/C(=O)c2ccc(Cl)cc2)C(=O)C(F)(F)F)cc1,110%
13,COc1ccc2c3ccnc(C(F)(F)F)c3n(CCCCN)c2c1,10.7%
14,O=c1cc(-c2ccccc2)oc2cc(OCc3cn(Cc4ccc(F)cc4)nn3)cc(O)c12,103% [100 µM]
15,CC1(C)C(=NO)C(C)(C)C1=NO,116%
16,Cc1ccc(S(=O)(=O)N/N=C2\CC3CCC2(C)C3(C)C)cc1 (stereo not given),113%
17,COc1ccc(C(=O)CCC(=O)O)cc1,101%
18,CCOc1ccccc1/C=N\Nc1ccc(S(=O)(=O)c2ccc(N/N=C/c3ccccc3OCC)cc2)cc1,114%
19,O=S(=O)(NCc1ccccc1)c1ncnc2nc[nH]c12,109%
20,Cc1ccc(NC(=O)N[C@@H](Cc2cc(F)cc(F)c2)C(=O)N[C@@H]2C(=O)N3CCC[C@H]3C(=O)N3CCOC[C@H]3C(=O)N[C@@H](C)C(=O)N3C[C@H](C)C[C@H]3C(=O)O[C@H]2C)cc1,10% (active)
